Only some compounds are listed: those with a hit (about 31% of all), similar ones and a draw of the others.
CYP2C19 activ: cytochrome P450 2C19 (human) activation; AID 1025; P33261; 96,000 tested, under 10 active; activation factor at 5 µM; recombinant CYP2C19, luciferin-H EGE luminescence; hits give high values; 0 = fully inhibited enzyme, 1 = untreated enzyme;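 active = activation factor of at least 2 at 5 µM in the primary screen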
CYP2C9 act: increases human cytochrome P450 2C9 activity; P11712; AID 1024; recombinant CYP2C9, luciferin-H conversion, luminescence; hits give high values; factor 1 = untreated enzyme, 0 = blocked; activation factor at 5 µM; actives 1.4% (n = 96,000);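 active = activation factor of 2 or more for CYP2C9 at a 5 µM dose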
Target sequence (P11712 whole entry, looked up): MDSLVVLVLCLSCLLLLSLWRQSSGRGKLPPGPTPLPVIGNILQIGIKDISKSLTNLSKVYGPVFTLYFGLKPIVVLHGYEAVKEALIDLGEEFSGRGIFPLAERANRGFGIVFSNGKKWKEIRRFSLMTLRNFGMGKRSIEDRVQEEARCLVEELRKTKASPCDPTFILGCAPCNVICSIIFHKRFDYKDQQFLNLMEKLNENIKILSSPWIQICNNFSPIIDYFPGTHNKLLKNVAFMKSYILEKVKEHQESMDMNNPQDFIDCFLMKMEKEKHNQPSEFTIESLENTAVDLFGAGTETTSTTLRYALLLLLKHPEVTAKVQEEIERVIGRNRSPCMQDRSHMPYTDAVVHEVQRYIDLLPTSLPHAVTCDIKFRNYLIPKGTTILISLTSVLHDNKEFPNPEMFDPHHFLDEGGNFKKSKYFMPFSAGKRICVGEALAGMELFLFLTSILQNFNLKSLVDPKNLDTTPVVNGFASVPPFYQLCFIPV
CYP2C9 inhib: human CYP2C9 inhibition. actives 20% (n = 96,000). P11712. inhibition, % at 5 µM. AID 777. CYP2C9 Supersomes, luciferin-H conversion, luminescence;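 active = blocking of liver enzyme CYP2C9 beyond about 50% at 5 µM, limit read from the data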
CYP2C19 inh: human CYP2C19 inhibition; P33261; actives 21% (n = 96,000); CYP2C19 Supersomes, luciferin-H EGE luminescence, 30 min; inhibition, % at 5 µM;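 active = CYP2C19 inhibition above a set limit at 5 µM in the primary screen, cut at about 50% in these data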
PLAP act: activators of human placental alkaline phosphatase; activation fold at 20 µM; actives 1.2% (n = 96,000); P05187; purified PLAP enzyme, luminescent substrate read-out; hits give high values; in the data active = activation fold above about 2
A number is an active result; . = inactive.

SMILES	CYP2C19 activ	CYP2C9 act	CYP2C9 inhib	CYP2C19 inh	PLAP act
COc1ccc(-c2nnc(SCC(=O)Nc3cccc(Cl)c3)o2)cc1	.	.	.	.	.
Cc1ccc(C)c(NC(=O)CSc2nnc(-c3ccncc3)n2N)c1	.	.	91.7	60.0	.
CCC(C)c1ccccc1NC(=O)C1CCCO1 (configuration not stated)	.	.	.	.	.
Cc1c(NC(=O)c2cc(=O)[nH]c(=O)[nH]2)c(=O)n(-c2ccccc2)n1C	.	.	.	.	.
O=C(CN1CCc2ccccc2C1)Nc1ccccc1N1CCCCCC1	.	.	73	90	.
COCCNC(=O)C1CC(c2ccc(F)cc2)=NO1 (configuration not stated)	.	.	.	.	.
CN=C1SC(CC(=O)Nc2cccc(C(F)(F)F)c2)C(=O)N1C (configuration not stated)	.	3.9	.	.	.
CC(/C=N/NC(=O)c1cc(-c2ccc(Cl)cc2)nc2ccccc12)=C\c1ccco1	.	.	89.0	.	.
CCOC(=O)c1ccc(NC(=O)C(C)NS(=O)(=O)c2ccc(OC)cc2)cc1 (configuration not stated)	.	.	.	50	.
O=C(c1ccc(Br)s1)N1CCN(Cc2ccc3c(c2)OCO3)CC1	.	.	.	.	.
COc1cccc(-n2c(SCC(=O)NCCc3ccccc3)nnc2-c2ccoc2C)c1	.	.	87.7	98.1	.
O=C(c1ccc(Br)cc1)c1cc([N+](=O)[O-])ccc1N1CCCCC1	.	.	61	65	.
COc1ccc(CN(CCCN2CCOCC2)C(=O)Nc2ccccc2)cc1OC	.	.	57.1	.	.
O=C(NCC1COc2ccccc2O1)C1CCC(CNc2c(N3CCCCC3)c(=O)c2=O)CC1 (configuration not stated)	.	.	.	.	.
O=C(c1cccc(S(=O)(=O)N2CCOCC2)c1)N1CCN(c2ccc(F)cc2)CC1	.	.	.	.	.
O=C(NCCCn1ccnc1)Nc1ccc(Cl)cc1	.	.	98	97	.
CCOC(=O)C1=C(CSc2nc(-c3ccccc3)ccc2C#N)OC(N)=C(C#N)C1c1cccnc1 (configuration not stated)	.	.	94.5	92.0	.
Cc1ccc(N(CC(=O)NCCSCc2ccco2)S(=O)(=O)c2ccc(C)cc2)cc1	.	.	88	71	.
O=c1c2cnn(-c3ccccc3)c2ncn1Cc1ccccc1F	.	.	.	.	.
COc1cc(/C=C(/C#N)c2nc3ccccc3[nH]2)ccc1OC(=O)c1ccco1	.	.	61	.	.
O=C(c1cccc(-n2cnnn2)c1)N1CCOCC1	.	.	.	.	.
COc1ccc(NC(=O)C2CCC(C)(C(=O)O)C2(C)C)cc1 (configuration not stated)	.	.	.	.	.
CC(Sc1nnc(-c2cccs2)n1-c1ccccc1)C(=O)NCc1ccco1 (configuration not stated)	.	.	82	71	.
CC(C)C(C)NC(=O)CSc1nc2scc(-c3ccco3)c2c(=O)n1-c1ccccc1 (configuration not stated)	.	.	.	.	.
CSc1nc(C)cc(OCCNS(=O)(=O)c2cc(C)ccc2C)n1	.	.	.	.	.
SMILES	CYP2C19 activ	CYP2C9 act	CYP2C9 inhib	CYP2C19 inh	PLAP act
COc1ccc(NC(=S)Nc2ccc3nc(C)c(C)nc3c2)cc1	.	.	.	.	.
COc1ccc(N(CC(=O)NCc2ccco2)S(C)(=O)=O)cc1OC	.	.	.	83	.
CCC(Cc1ccccc1)NC(=O)C1CCC(CNc2c(N3CCCC3)c(=O)c2=O)CC1 (configuration not stated)	.	.	.	.	.
COCCn1c(SCC(=O)N2CCCc3ccccc32)nc2c(c1=O)SC(C)C2 (configuration not stated)	.	.	95.4	.	.
COc1ccc(CCNS(=O)(=O)c2cn(C)c(=O)n(C)c2=O)cc1OC	.	.	.	.	.
CC1=C(C(=O)Nc2ccccc2)C(c2ccco2)C(C#N)=C(SCC(=O)OC(C)C)N1 (configuration not stated)	.	.	.	.	.
CCOC(=O)CCc1c(C)c2ccc(OCC(=O)OC(C)C)cc2oc1=O	.	.	.	.	.
CC1=NC(C(F)(F)F)(C(F)(F)F)C(C#N)=C(C)N1	.	.	.	69	.
COc1ccc(N=C2SC(CC(=O)Nc3ccccc3)C(=O)N2CC2CCCO2)cc1 (configuration not stated)	.	.	73	.	.
COc1ccccc1N1CCN(C(=O)COc2ccc(C)cc2Br)CC1	.	.	.	.	.
